Only some compounds are listed: those with a hit (about 3.7% of all), similar ones and a draw of the others.
BoNT-A LC inh2: blocks Botulinum neurotoxin A light chain protease; multiplex microsphere protease substrate cleavage, flow cytometry; inhibition, % at 10 µM; 0.17% of 360,000 active; AID 588499; further: plate controls were buffer without enzyme for full effect and enzyme alone for no effect
Anthrax LF inh2: anthrax lethal factor protease inhibition. P15917. multiplex microsphere protease cleavage assay, LF. inhibition, % at 10 µM. 0.12% of 360,000 active; further: plate controls were buffer without enzyme for full effect and enzyme alone for no effect
BJeLR lethal: BJeLR cell viability loss | BJeLR (HRASV12) viability, CellTiter-Glo ATP luminescence, 48 h | inhibition, % (concentration not given with the values) | 0.17% of 300,000 active | AID 1554; in the data active means inhibition above about 50%; inconclusive means no clear call, values can overlap the other calls
BH1578 lux ind: inducers of Vibrio cholerae quorum light production without autoinducers; V. cholerae BH1578 lux reporter, luminescence, 6 h; activation, % at 18.7 µM; 0.16% of 350,000 active; in the data active means activation mostly above about 9.7%, no sharp cut-off; inconclusive means no clear call, values can overlap the other calls; inactive means mostly below about 3.7%
BoNT-F LC inh: inhibitors of Botulinum neurotoxin F light chain protease. inhibition, % at 10 µM. AID 588497. Multiplex microsphere protease cleavage assay, flow cytometry. 0.22% of 360,000 active; in the data active means inhibition above about 35%, passing the limit was not always enough; inconclusive means no clear call, values can overlap the other calls; further: plate controls were buffer without enzyme for full effect and enzyme alone for no effect
Autofluor counter: counter-screen for toxin protease inhibitors: compound fluorescence; compound autofluorescence counterscreen, microsphere flow cytometry; active compounds read high; fluorescence intensity (concentration not given with the values); 3.1% of 360,000 active; AID 624483; in the data active means fluorescence intensity above about 16000; inconclusive means no clear call, values can overlap the other calls
* hit, by the source's call. Unless noted, no stated cut-off is given here; in the data, active means inhibition above about 30%; inconclusive means no clear call, values can overlap the other calls; inactive means below that.

Results for CCOc1ccc(NC(=O)c2nnn(CC(=O)Nc3ccccc3OC)c2N)cc1 ?
BoNT-A LC inh2: 1.4; Anthrax LF inh2: 0.3; BJeLR lethal: -3.9; BH1578 lux ind: -8.0; BoNT-F LC inh: 36.0*; Autofluor counter: 4588

Results for CCOC(=O)NC1(C(F)(F)F)NC(=O)N(Cc2ccco2)C1=O (stereo not drawn) ?
BoNT-A LC inh2: inconclusive; Anthrax LF inh2: 1.9; BJeLR lethal: 15.3; BH1578 lux ind: -0.2; BoNT-F LC inh: -0.2; Autofluor counter: 16624*

Results for COc1ccc(-c2nnc(SCC(N)=O)n2N)cc1 ?
BoNT-A LC inh2: 1.5; Anthrax LF inh2: 4.0; BJeLR lethal: 8.7; BH1578 lux ind: -1.2; BoNT-F LC inh: 4.9; Autofluor counter: 10349

Results for COc1ccc2[nH]c3c(=O)n(CCCCC(=O)N4CCCC4)c(=S)[nH]c3c2c1 ?
BoNT-A LC inh2: 0.0; Anthrax LF inh2: -1.0; BJeLR lethal: -0.3; BH1578 lux ind: -0.7; BoNT-F LC inh: -0.4; Autofluor counter: 23557*

What do the screens show for `CCn1c(SCC(=O)NNC(=O)Cc2ccccc2)nnc1-c1ccccc1`?
BoNT-A LC inh2: -0.8; Anthrax LF inh2: -4.0; BJeLR lethal: 13.7; BH1578 lux ind: 0.4; BoNT-F LC inh: -4.8; Autofluor counter: 9865

What do the screens show for `Cc1cc(C)cc(NC2=NC3(CCCCC3)N=C(N)N2)c1`?
BoNT-A LC inh2: 2.4; Anthrax LF inh2: 2.6; BJeLR lethal: 11.6; BH1578 lux ind: inactive; BoNT-F LC inh: -6.3; Autofluor counter: 4613

Results for CCCC(=O)N1CCOCC1c1cc(C(=O)NCc2ccccc2)no1 (stereo not drawn) ?
BoNT-A LC inh2: -0.7; Anthrax LF inh2: -4.7; BH1578 lux ind: 0.3; BoNT-F LC inh: 3.0; Autofluor counter: 3934

How did CCOC(=O)c1ccc(S(=O)(=O)N2CCC(C(=O)NCC3COc4ccccc4O3)CC2)cc1 (stereo not drawn) do in these assays?
BoNT-A LC inh2: -1.0; Anthrax LF inh2: -0.3; BH1578 lux ind: -0.5; BoNT-F LC inh: -11.0; Autofluor counter: 3488

What do the screens show for `COc1ccccc1-c1noc(-c2ccccc2C(=O)Nc2cccnc2)n1`?
BoNT-A LC inh2: 2.2; Anthrax LF inh2: 2.5; BJeLR lethal: -15.0; BH1578 lux ind: -0.4; BoNT-F LC inh: 2.0; Autofluor counter: 22521*

How did O=C(NCC1CCCCC1)c1cc(-c2cc(F)ccc2OCC2CCCO2)n[nH]1 (stereo not drawn) do in these assays?
BoNT-A LC inh2: -0.3; Anthrax LF inh2: -7.0; BH1578 lux ind: -0.4; BoNT-F LC inh: -3.2; Autofluor counter: 3066

How did CCN1CCN(C(=O)C(=O)c2cn(CC(=O)N3CCCCCC3)c3ccccc23)CC1 do in these assays?
BoNT-A LC inh2: 3.9; Anthrax LF inh2: 10.1; BJeLR lethal: 1.0; BH1578 lux ind: 1.4; BoNT-F LC inh: 4.9; Autofluor counter: 7481

Results for Cc1cc(C)nc(SCC(=O)NC2=NN=C(c3ccc(Br)cc3)CS2)n1 ?
BoNT-A LC inh2: inconclusive; Anthrax LF inh2: -3.1; BJeLR lethal: 8.4; BH1578 lux ind: inactive; BoNT-F LC inh: -6.6; Autofluor counter: 24625*

How did CC(NC(=O)CSc1ncnc2nc[nH]c12)c1ccccc1 (stereo not drawn) do in these assays?
BoNT-A LC inh2: 1.2; Anthrax LF inh2: -5.6; BJeLR lethal: 0.3; BH1578 lux ind: inactive; BoNT-F LC inh: 4.0; Autofluor counter: 21770*

What do the screens show for `COC(=O)c1c(N)[nH]c(C(=O)c2ccccc2)c1-c1ccc(Br)cc1`?
BoNT-A LC inh2: -1.0; Anthrax LF inh2: -6.3; BoNT-F LC inh: -0.7; Autofluor counter: 6345

Results for COc1ccc(NC(=O)c2sc(=O)n(Cc3cccc(C(F)(F)F)c3)c2C)cc1OC ?
BoNT-A LC inh2: -0.3; Anthrax LF inh2: -0.4; BH1578 lux ind: -0.4; BoNT-F LC inh: -12.5; Autofluor counter: 4955

How did O=C(c1cccn2c(=O)c3cc(Cl)ccc3nc12)N1CCN(Cc2ccc3c(c2)OCO3)CC1 do in these assays?
BoNT-A LC inh2: 11.2; Anthrax LF inh2: -8.0; BJeLR lethal: -17.5; BH1578 lux ind: -0.2; BoNT-F LC inh: 11.0; Autofluor counter: 16508*

Results for COc1ccc(CN2C(=O)C(CC(=O)NC3CC3)CC(C(=O)N(C)C)=C2C)cc1 (stereo not drawn) ?
BoNT-A LC inh2: -0.1; Anthrax LF inh2: -6.3; BH1578 lux ind: inactive; BoNT-F LC inh: 0.4; Autofluor counter: 3514

What do the screens show for `Cc1ccc(C)c2[nH]c(=O)c(CN(CC3CCCO3)C(=O)NC3CCCCC3)cc12` (stereo not drawn)?
BoNT-A LC inh2: inconclusive; Anthrax LF inh2: 0.1; BJeLR lethal: -0.9; BH1578 lux ind: inactive; BoNT-F LC inh: -0.2; Autofluor counter: 19956*

How did O=c1c2c([nH]c3ccccc13)CCCCCC2 do in these assays?
BoNT-A LC inh2: inconclusive; Anthrax LF inh2: -5.9; BJeLR lethal: 7.1; BH1578 lux ind: -6.0; BoNT-F LC inh: -3.4; Autofluor counter: 22192*

What do the screens show for `CCN(Cc1ccccc1)C(=O)Cn1cnc2c1c(=O)n(C)c(=O)n2C`?
BoNT-A LC inh2: inconclusive; Anthrax LF inh2: 2.4; BJeLR lethal: -6.0; BH1578 lux ind: -1.7; BoNT-F LC inh: -4.1; Autofluor counter: 20794*

How did O=C(N1CCOCC1)N1CCN(c2nc(-c3ccccc3)cs2)CC1 do in these assays?
BoNT-A LC inh2: 0.6; Anthrax LF inh2: 1.7; BJeLR lethal: -1.3; BH1578 lux ind: inactive; BoNT-F LC inh: 0.2; Autofluor counter: 22285*

Results for CC(Sc1nc2ccccc2o1)C(=O)O (stereo not drawn) ?
BoNT-A LC inh2: -1.7; Anthrax LF inh2: -0.7; BJeLR lethal: 10.5; BH1578 lux ind: -1.3; BoNT-F LC inh: -2.5; Autofluor counter: 20941*

What do the screens show for `CCS(=O)(=O)n1nc(-c2ccco2)nc1SC`?
BoNT-A LC inh2: 0.4; Anthrax LF inh2: 1.0; BJeLR lethal: -7.3; BH1578 lux ind: -0.4; BoNT-F LC inh: 4.8; Autofluor counter: 3501

How did Cn1c(SCC(=O)c2ccccc2)nnc1-c1ccccn1 do in these assays?
BoNT-A LC inh2: 0.7; Anthrax LF inh2: 3.6; BJeLR lethal: 0.2; BH1578 lux ind: -0.5; BoNT-F LC inh: inconclusive; Autofluor counter: 3879

What do the screens show for `COc1ccc(O)c(C2=Nc3ccccc3N=C(c3ccccc3)C2)c1`?
BoNT-A LC inh2: -0.4; Anthrax LF inh2: 0.4; BJeLR lethal: -1.0; BH1578 lux ind: inactive; BoNT-F LC inh: -3.6; Autofluor counter: 4979

What do the screens show for `CCC1(CC)C(=O)NC(=O)NC1=Nc1cccc(OC)c1`?
BoNT-A LC inh2: 0.4; Anthrax LF inh2: 3.4; BJeLR lethal: 1.2; BH1578 lux ind: 0.5; BoNT-F LC inh: 21.8; Autofluor counter: 4728
